From PubChem
Shown are actives, neighbours in structure and some others; about 6.4% of the full set was active somewhere.
KinaseGlo FLuc = counter-screen: inhibitors of Kinase-Glo firefly luciferase. Potency, µM (doses to about 38.3 µM), usual class: inhibitors. AID 1379. Q27757. 200,000 tested, 0.28% active. Kinase-Glo luciferase, ATP luminescence, 8 min; note: nearly all actives have a fitted effect of over 60% in size
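Luminescence was the read-out, taken after 8-minute incubation at ambient temperature. Luciferase turned over luciferin with 10 uM ATP in imidazole pH 7.2 buffer containing KCl, MgCl2, Tween 20 and BSA.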
RORgamma inh = inhibitors of mouse ROR gamma transcriptional activity; 310,000 tested, 5.4% active; Potency, µM (titrated, usually from 53.6 µM), hits mostly inhibitors; Drosophila S2 Gal4-RORgamma UAS-luciferase reporter, 20 h; note: nearly all actives have a fitted effect of over 60% in size
Target sequence (P51450 whole entry, looked up, the tested form may be a part): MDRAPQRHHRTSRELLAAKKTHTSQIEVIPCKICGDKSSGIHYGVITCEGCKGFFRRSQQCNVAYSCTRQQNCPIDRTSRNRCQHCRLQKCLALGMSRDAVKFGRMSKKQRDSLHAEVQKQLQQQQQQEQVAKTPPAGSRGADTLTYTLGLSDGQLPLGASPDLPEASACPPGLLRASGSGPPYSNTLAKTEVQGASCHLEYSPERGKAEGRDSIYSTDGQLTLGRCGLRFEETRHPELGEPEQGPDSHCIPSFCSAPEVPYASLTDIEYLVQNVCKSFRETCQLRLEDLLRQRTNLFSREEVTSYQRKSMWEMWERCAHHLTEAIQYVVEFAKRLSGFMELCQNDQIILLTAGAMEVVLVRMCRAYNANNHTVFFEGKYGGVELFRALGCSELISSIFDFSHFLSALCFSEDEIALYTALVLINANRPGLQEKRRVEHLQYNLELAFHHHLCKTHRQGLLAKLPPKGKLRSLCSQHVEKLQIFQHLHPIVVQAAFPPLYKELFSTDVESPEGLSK
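Luciferase reporter read in Schneider cells carrying Gal4-RORγ (mouse) and UAS-Photinus luciferase; cells given compound 1 h before 700 uM copper sulfate induction, then incubated 20 h at ambient temperature.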
Gal4-VP16 FLuc = counter-screen for ROR gamma inhibitors: Gal4-VP16 reporter | Drosophila S2 Gal4-VP16 UAS-luciferase, luminescence, 20 h | Potency, µM (doses to about 53.6 µM), most hits filed as inhibitors | 310,000 tested, 3.5% active | AID 2546;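 note: Gal4-VP16 expression switched on by copper sulfate through the metallothionein promoter; nearly all actives have a fitted effect of over 50% in size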
Each line names hits and unclear results; the compound was inactive in the other large screens. Calls come from the whole dose curve; as a rule, active = well fitted curve in the direction sought with a large enough effect; inconclusive = small, poorly fitted or top-dose-only effect, or another doubt; inactive = no such curve, though single readings can be large; an effect the other way counts as inactive or inconclusive.

Cc1ccc2cc3cc(C(=O)NC4CCCCC4)oc3nc2c1	RORgamma inh 0.562µM, Gal4-VP16 FLuc inconclusive (no result: KinaseGlo FLuc)
CCCCCn1c(CNC(=O)c2cccs2)nc2ccccc21	none
CSc1nc(C)cc(SCC(=O)N/N=C/c2ccccc2)n1	none
C=CCOc1ccc(C(=O)Nc2ncn[nH]2)cc1	RORgamma inh 11.2µM (no result: KinaseGlo FLuc)
C=CCC1C=CC(Oc2ccc(OC)cc2)C(CO)O1 (stereo not given)	none (no result: KinaseGlo FLuc)
O=C(CCN1CCOCC1)c1ccc(Cl)cc1	RORgamma inh inconclusive, Gal4-VP16 FLuc inconclusive
O=C(NNc1ccc([N+](=O)[O-])cc1)c1ccccc1Cl	none
CCCN(CC1CC1)c1nc(N)c(C#N)c(CC#N)c1C#N	none
Cc1ccc(/C=C2/C(=N)N3N=C(CC(=O)N4CCCC4)SC3=NC2=O)o1	RORgamma inh inconclusive (no result: KinaseGlo FLuc)
[O-][n+]1ccccc1SSc1cccc[n+]1[O-]	RORgamma inh 0.355µM, Gal4-VP16 FLuc 0.891µM (no result: KinaseGlo FLuc)
COc1ccc2cc(-c3cc(C(=O)OCC(=O)NC4CCS(=O)(=O)C4)c4ccccc4n3)ccc2c1 (stereo not given)	RORgamma inh 2.8µM, Gal4-VP16 FLuc 1.8µM
C/C(=N\NC(=O)c1ccccc1O)c1c(O)cc(C)oc1=O	RORgamma inh 0.89µM, Gal4-VP16 FLuc 2.5µM
Cc1cccc(Nc2sc(C(=O)c3cc4cc(Cl)ccc4o3)c(N)c2C#N)c1	none (no result: KinaseGlo FLuc)
CCCCOc1cccc(C(=O)Nc2ccc(S(=O)(=O)Nc3nnc(CC)s3)cc2)c1	none (no result: KinaseGlo FLuc)
CC(=O)c1sc(NC(=O)C=C(C)C)nc1C	none
O=C(Nc1nc(-c2ccc3c(c2)Cc2ccccc2-3)cs1)c1ccccc1	RORgamma inh inconclusive
CCCCN1C(=O)C(O)=C(C(C)=O)C1c1ccccc1 (stereo not given)	none
Cc1ccc(C(=O)Nc2ccccc2OC(F)F)cc1	none
C=CCOc1ccc(CNn2cn[nH]c2=S)cc1OC	none
CCCCCCC1=Cc2cc(OC)c(OC)cc2C(C2(C(=O)OCC)CCCC2=O)O1 (stereo not given)	none (no result: KinaseGlo FLuc)
Cc1csc2ncnc(NNC(=O)c3ccc(Cl)cc3)c12	RORgamma inh 1.8µM, Gal4-VP16 FLuc 4.5µM (no result: KinaseGlo FLuc)
S=C(NC1CCCCC1)N1CCOCCOCCN(C(=S)NC2CCCCC2)CCOCC1	RORgamma inh 11.2µM, Gal4-VP16 FLuc inconclusive (no result: KinaseGlo FLuc)
COc1cc(C(C)=O)ccc1COc1ccc(C(=O)O)cc1OC	none (no result: KinaseGlo FLuc)
COCCn1c(=O)c(-c2ccc(Cl)cc2)nc2cnc(Nc3ccccc3)nc21	none (no result: KinaseGlo FLuc)
Cc1ccc(-c2n[nH]c(=S)n2/N=C/c2ccc(C)o2)cc1	RORgamma inh 5µM, Gal4-VP16 FLuc 3.5µM
COc1ccc(CCNC(=O)c2cc(C)oc2C)cc1OC	none (no result: KinaseGlo FLuc)
N/C(Cc1nc(-c2ccc(F)cc2)cs1)=N\O	none (no result: KinaseGlo FLuc)
CCNC(=S)N/N=C(\C)c1ccc2ccccc2c1	RORgamma inh 2.82µM, Gal4-VP16 FLuc 7.08µM
S=c1[nH]nc(-c2ccc(Br)o2)n1Cc1ccccc1	RORgamma inh 6.3µM, Gal4-VP16 FLuc 13µM
Cc1ccccc1-c1ccc2ncnc(NCc3cccs3)c2c1	none (no result: KinaseGlo FLuc)
CCN1/C(=C2\C(=O)N(C)C(=S)N2C)C=Cc2cc(OC)ccc21	none
CCNC(=S)N(CCCO)Cc1cc2cc3c(cc2[nH]c1=O)OCCO3	none (no result: KinaseGlo FLuc)
CCc1c(C)sc(NC(=S)N2CC(C)OC(C)C2)c1C(=O)OC (stereo not given)	RORgamma inh 7.1µM
Clc1c(CSc2nc3ccccc3o2)nc2ccccn12	RORgamma inh inconclusive, Gal4-VP16 FLuc 7.1µM
O=C(Nc1ccccc1O)c1ccccc1O	RORgamma inh inconclusive, Gal4-VP16 FLuc inconclusive
C/C(=N\NC(=O)c1ccc([N+](=O)[O-])cc1)c1c(O)cc(C)oc1=O	RORgamma inh 0.63µM, Gal4-VP16 FLuc inconclusive
O=C(Nc1cccc(-c2cn3ccccc3n2)c1)c1cc2ccccc2oc1=O	RORgamma inh inconclusive, Gal4-VP16 FLuc 8.91µM
O=C(CCSCc1ccccc1F)NCCc1ccccc1	none
COc1cc(NC(=O)CCc2nnc3ccc(N4CCN(C)CC4)nn23)cc(OC)c1	none (no result: KinaseGlo FLuc)
COc1ccc(C(=O)N/N=C(\C)c2ccc(NC(=O)Cc3ccccc3)cc2)c(OC)c1	none (no result: KinaseGlo FLuc)
COc1ccc(S(=O)(=O)N2CCOC2CNC(=O)C(=O)NCCCN2CCOCC2)cc1 (stereo not given)	none (no result: KinaseGlo FLuc)
Cc1ccc(-c2nn(-c3ccccc3)c3[nH]c(=O)c(CNCCN(C)C)cc23)cc1	RORgamma inh 4µM, Gal4-VP16 FLuc 7.9µM
